Measurements as given in PubChem BioAssay AID1159580 (chemical genetic matrix, 2015).
In all, about 5,500 compounds went through this assay and about 2,000 (36%) were called active. Another 18% or so got no clear call; they are omitted. Cut-off read from the data, not from the text of the source: active = normalized growth mostly below about 0.91 (no sharp cut-off); inconclusive = no clear call, values can overlap the other calls; inactive = mostly above about 0.92. Some of the results follow.

Experiment: chemical genetic growth profiling, strain panel (AID 1159580);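 note: tested at 20 µM; growth read once vehicle control cultures reached saturation at 30 °C; 1 = growth at the plate median or of vehicle wells; lower values mean less growth of the strain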
Conditions: growth OD
[1] = S. cerevisiae deletion strains, locus YGR078C, strain PAC10, active compounds read low
[2] = S. cerevisiae deletion strains, locus YJR075W, strain HOC1, active compounds read low
[3] = S. cerevisiae deletion strains, locus YMR307W, strain GAS1, active compounds read low
[4] = S. cerevisiae deletion strains, locus YNL153C, strain GIM3, active compounds read low
[5] = S. cerevisiae deletion strains, locus YNL322C, strain KRE1, active compounds read low
[6] = S. cerevisiae deletion strains, locus YPL241C, strain CIN2, active compounds read low
[7] = S. cerevisiae deletion strains, locus YBR229C, strain ROT2, active compounds read low
[8] = S. cerevisiae deletion strains, locus YDL101C, strain DUN1, active compounds read low
[9] = S. cerevisiae deletion strains, locus YDR150W, strain NUM1, active compounds read low
[10] = S. cerevisiae deletion strains, locus YEL061C, strain CIN8, active compounds read low
[11] = S. cerevisiae deletion strains, locus YHR030C, strain SLT2, active compounds read low
[12] = S. cerevisiae deletion strains, locus YHR087W, strain rtc3, active compounds read low
[13] = S. cerevisiae deletion strains, locus YJR043C, strain POL32, active compounds read low
[14] = S. cerevisiae deletion strains, locus YLR039C, strain RIC1, active compounds read low
[15] = S. cerevisiae deletion strains, locus YLR058C, strain SHM2 (second series), active compounds read low
[16] = S. cerevisiae deletion strains, locus YLR085C, strain ARP6, active compounds read low
[17] = S. cerevisiae deletion strains, locus YLR262C, strain YPT6, active compounds read low
[18] = S. cerevisiae deletion strains, locus YML094W, strain GIM5, active compounds read low
[19] = S. cerevisiae deletion strains, locus YMR219W, strain ESC1, active compounds read low
[20] = S. cerevisiae deletion strains, locus YMR263W, strain SAP30, active compounds read low
[21] = S. cerevisiae deletion strains, locus YNL128W, strain TEP1, active compounds read low
[22] = S. cerevisiae deletion strains, locus YNL298W, strain CLA4 (second series), active compounds read low
[23] = S. cerevisiae deletion strains, locus YNR030W, strain Alg12, active compounds read low
[24] = S. cerevisiae deletion strains, locus YPL055C, strain LGE1, active compounds read low
[25] = S. cerevisiae deletion strains, locus YPR135W, strain CTF4, active compounds read low
[26] = S. cerevisiae strains, strain wild type, active compounds read low

Measured: normalized growth

CC(C)(Sc1ccc(CCN(CCCCC2CCCCC2)C(=O)NC2CCCCC2)cc1)C(=O)O
inactive: S. cerevisiae deletion strains, locus YAL040C, strain CLN3, active compounds read low 1.06 | S. cerevisiae deletion strains, locus YCL061C, strain MRC1 (second series), active compounds read low 0.994 | S. cerevisiae deletion strains, locus YDR363W, strain ESC2, active compounds read low 1.01 | S. cerevisiae deletion strains, locus YER002W, strain NOP16, active compounds read low 1.01 | [1] 1.03 | [2] 1.01 | [3] 0.994 | [4] 0.986 | S. cerevisiae deletion strains, locus YNL175C, strain NOP13, active compounds read low 1.01 | S. cerevisiae deletion strains, locus YNL197C, strain WHI3, active compounds read low 1.02 | S. cerevisiae deletion strains, locus YNL224C, strain SQS1, active compounds read low 1 | [5] 0.994 | S. cerevisiae deletion strains, locus YOR083W, strain WHI5 (second series), active compounds read low 0.98 | [6] 1

CC(C)(C)S(=O)(=O)/C(C#N)=C/c1ccc(F)cc1F
inactive: S. cerevisiae deletion strains, locus YAL013W, strain DEP1, active compounds read low 0.995 | [7] 0.999 | [8] 1 | S. cerevisiae deletion strains, locus YDL134C, strain PPH21, active compounds read low 1.01 | [9] 0.947 | [10] 1.02 | [1] 0.999 | [11] 1.08 | [12] 1.01 | S. cerevisiae deletion strains, locus YJL187C, strain SWE1, active compounds read low 1 | [13] 1.01 | [2] 0.987 | S. cerevisiae deletion strains, locus YKL190W, strain CNB1, active compounds read low 1.02 | [14] 0.962 | [15] 0.987 | [16] 1.06 | [17] 0.954 | [18] 1.03 | [19] 0.989 | [20] 0.977 | [3] 1.01 | [21] 1.01 | [4] 1.01 | [22] 1.03 | [5] 0.994 | [23] 1.01 | [24] 0.919 | [6] 1.03 | [25] 1.05 | [26] 1.03

COC(=O)c1ccc2c(c1)N(C)S(=O)(=O)CC2=O
inactive: [7] 0.998 | [8] 0.964 | [9] 0.997 | [10] 0.975 | [1] 1 | [11] 0.994 | [12] 1 | [13] 1.02 | [2] 1.01 | [14] 0.989 | [15] 1.01 | [16] 0.853 | [17] 0.998 | [18] 1 | [19] 0.996 | [20] 0.994 | [3] 0.872 | [21] 1.01 | [4] 0.932 | [22] 0.987 | [5] 0.993 | [23] 0.987 | [24] 0.99 | [6] 0.936 | [25] 1.03 | [26] 1.01
